Assay results published in PubChem BioAssay AID652054 (National Center for Advancing Translational Sciences (NCATS), 2013).
Among all 360,000 compounds or so, about 9,100 (2.5%) were called active. Roughly 4% stayed inconclusive and do not appear here. Rule as the data show it: active = max response below about -50%; inconclusive = no clear call, values can overlap the other calls; inactive = above that. The sample as a whole holds a higher share of actives than the screen did.

Target: D(3) dopamine receptor (Homo sapiens) (UniProt P35462)
Sequence (P35462 whole entry, looked up): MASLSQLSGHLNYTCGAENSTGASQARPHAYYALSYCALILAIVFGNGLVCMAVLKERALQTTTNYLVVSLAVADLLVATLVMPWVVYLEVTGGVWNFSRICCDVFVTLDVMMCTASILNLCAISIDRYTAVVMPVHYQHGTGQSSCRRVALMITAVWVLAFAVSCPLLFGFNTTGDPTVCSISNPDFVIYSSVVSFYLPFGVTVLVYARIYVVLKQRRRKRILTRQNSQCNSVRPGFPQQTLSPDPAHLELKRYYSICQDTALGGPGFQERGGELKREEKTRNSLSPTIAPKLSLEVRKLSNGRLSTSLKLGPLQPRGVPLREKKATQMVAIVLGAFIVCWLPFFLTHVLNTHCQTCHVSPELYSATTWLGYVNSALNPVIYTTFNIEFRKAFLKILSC
Assay: qHTS of D3 Dopamine Receptor Antagonist: qHTS
Settings: D3R cells, DiscoveRx beta-arrestin luminescence, antagonist mode; active compounds read low
Excerpt: D3 DARs represent a very important target for the treatment of several neuropsychiatric disorders. Indeed, one of the most promising therapeutic applications for the D3 DAR is in the area of addiction and related disorders. […] These findings have been observed with a number of addictive substances including cocaine, amphetamine, nicotine, and alcohol. […] Antagonism of the D3 DAR may also be therapeutic in the treatment of schizophrenia or psychosis. […] Since the D3 DAR is expressed in areas of the CNS associated with the control of mood and emotion, it has been hypothesized that selective antagonism of the D3 DAR may be effective in treating psychosis without inducing the motor side effects typically seen with D2 DAR antagonists.
This part of the project aims to discover novel antagonist.
NIH Chemical Genomics Center [NCGC]
NIH Molecular Libraries Probe Centers Network [MLPCN]
Assay Submitter (PI): David Sibley, NINDS
Freshly passaged cells are plated in 1536 well white, solid bottom plates at a density of 1500 cells/well in 3microl of complete media. After an overnight incubation at 37 degrees C in 5% CO2, cells are loaded with 23nl of test compound from the compound library (as well as dopamine controls) using a 1536 pintool and incubated at 37 degrees C for 90 minutes. Two microliters of DiscoveRx reagent is then added to all cells, and they are incubated for an additional 30 - 60 minutes at room temperature. Following incubation, luminescence is measured on a ViewLux CCD-based luminometer reader using a 20 sec exposure time.
% is scaled to controls: 0 for no effect and ±100 for the full control effect.

Max response, negative = inhibition, active:
Cc1ccc(NC(=S)N(CCCN2CCC(C)CC2)Cc2ccco2)cc1 -63.3%
CC(C)(Oc1ccc(C2CC2(Cl)Cl)cc1)C(=O)O (stereo not drawn) -111%
Cc1cc(C(=O)NC2CCN(Cc3ccccc3)CC2)n[nH]1 -81.2%
Cc1cc(=O)oc(C)c1C(=O)NC1CC(C)(C)NC(C)(C)C1 -75.7%
Fc1ccccc1CCNc1nnnn1-c1ccccc1 -77.8%
Cc1ccc(NC(=O)N2CCSc3ccccc32)cc1 -50.5%
Cc1cc(=O)oc2cc(NC(=O)C3CC(=O)N(Cc4ccccc4)C3)ccc12 (stereo not drawn) -60.6%
Cc1ccc(Cc2cnc(N)s2)o1 -53.2%
CCCCC(=O)N(C)c1c(CC)nc2c(OCc3ccc(Cl)cc3Cl)cccn12 -63.9%
CCOC(=O)c1cc2cc(OC)ccc2n1C1CCN(C)CC1 -92.9%
COc1ccc(-c2nc(CS(=O)CC(=O)NCc3cccnc3)c(C)o2)cc1OC (stereo not drawn) -53.3%
CCN(CC)S(=O)(=O)c1cc([N+](=O)[O-])ccc1NNC(=O)Nc1ccccc1 -56.2%
COC(=O)C(NC(=O)c1ccc(OC)cc1)(Nc1ncc(S(=O)(=O)c2ccc([N+](=O)[O-])cc2)s1)C(F)(F)F (stereo not drawn) -81.6%
CCOC(=O)C1(CC2CCCCO2)CCN(Cc2nc(-c3cccs3)oc2C)CC1 (stereo not drawn) -99%
O=C1Cc2ccccc2Sc2ccc(Cl)cc21 -51%
COc1ccccc1N1CCN(CCCCOc2ccc(F)cc2)CC1 -78.2%
COc1ccc(N2CCN(Cc3ccc(Br)s3)CC2)cc1 -54.8%
CC(CNC(=O)c1ccc(Br)o1)NC(=O)c1ccc(Br)o1 (stereo not drawn) -72.7%

Max response, negative = inhibition, inactive:
COc1ccc(CN2C(=O)C(CC(=O)NC3CCCCC3)CC(C(=O)N3CCOCC3)=C2C)cc1 (stereo not drawn) -7.02%
COc1cc(C(O)c2nc(-c3cccc(C(=O)O)c3)cs2)ccc1F (stereo not drawn) 5.94%
O=C(NCc1ccc2c(c1)OCO2)c1ccc(Cl)s1 -10.3%
COc1ccc(Nc2ccc3ccccc3c2)cc1 -3.21%
CCOC(=O)[C@]12CCC=C1N(Cc1ccco1)C(=O)[C@H](CC(=O)N1CCSCC1)C2 2.85%
CCN1C(=O)[C@H]2[C@@H](c3ccc(C(F)(F)F)cc3)N[C@]3(CCCN(Cc4ccc(Br)cc4)C3=O)[C@H]2C1=O 2.39%
CCc1nnc(NC(=O)CCC(=O)NCc2ccccc2OC)s1 14.9%
O=C(Cc1ccc([N+](=O)[O-])cc1)N/N=C/c1ccco1 3%
COCCCn1cc(CN2CC(N(C)C)CS2(=O)=O)nn1 (stereo not drawn) -10.8%
Cc1nccn1-c1ccc(NC(=O)[C@H]2O[C@@H](n3cnc4c(N)ncnc43)[C@H](O)[C@@H]2O)cc1 9.64%
O=C(Cn1cc(-c2nnnn2-c2ccc(Cl)cc2)c(=O)c2ccccc21)c1ccccc1 36.4%
CC(=O)N1CCN(CC(C)(C)NS(=O)(=O)c2ccc(C)cc2)CC1 0.902%
CC(=O)c1ccc(OCC(=O)N(C)C2CCS(=O)(=O)C2)cc1 (stereo not drawn) -0.617%
COc1ccccc1CNC(=O)CCCNS(=O)(=O)c1cccc2nsnc12 -0.0929%
CC(CNc1ccc([N+](=O)[O-])cc1)NC(=O)c1ccccc1Br (stereo not drawn) 3.2%
C#Cc1cc(N2CCN(C(=O)c3ccoc3)CC2)n2nc(-c3cccc(Cl)c3)cc2n1 44.3%
COc1ccc(-c2[nH]nc3c2C(c2ccncc2)C(C#N)=C(N)O3)cc1 (stereo not drawn) -18.7%
O=S1(=O)CCN(Cc2ccccc2)CC1 -8.1%
Cc1cccc(C(=O)OCC(=O)Nc2sccc2C(N)=O)c1C 12.4%
Cc1cc(C#N)c(SCC(N)=O)nc1-c1ccc(F)cc1 9.54%
CSc1ccc(CN2CCC2(C)C(=O)Nc2ccc(C)c(O)c2)cc1 (stereo not drawn) 51.8%
C=CCOc1cccc(C2C(C(=O)c3ccc(C)o3)=C(O)C(=O)N2CCN2CCOCC2)c1 (stereo not drawn) 0.324%
COc1ccc(C(O)c2nc(-c3ccc4c(c3)OCO4)cs2)cc1 (stereo not drawn) 4.32%
COc1ccc(NC(=O)C2(C)Cc3c(-c4ccc(C(N)=O)cc4)ccnc3O2)cc1 (stereo not drawn) -3.64%
COc1ccc(CC2(CO)CCN(Cc3cnn(C)c3)CC2)cc1 4.38%
CCCCCCN1CCN(C2CN(Cc3cn(CCCCCC)nn3)S(=O)(=O)C2)CC1 (stereo not drawn) -13.3%
O=C(Nc1ccccc1)Oc1cccc2cccnc12 -27.7%
CCOC(=O)C1CCCN(C(=O)c2cc(-c3cccs3)oc2C)CC1 (stereo not drawn) 11%
O=C1NC[C@H](CCCCN2C[C@H](Cc3ccc(O)cc3)N(CCc3ccccc3)C(=O)C2=O)N(CCc2ccccc2)C1=O 4.98%
O=C(c1cc(S(=O)(=O)N2CCOCC2)ccc1Cl)N1CCOCC1 -16%
CCOCC(=O)Nc1ncc(S(=O)(=O)c2ccc([N+](=O)[O-])cc2)s1 8.75%
Cn1c(CCCOc2ccc(Cl)cc2Cl)n[nH]c1=S 10.4%
Fc1ccccc1OCCCCn1cncn1 2.5%
COc1ccc(S(=O)(=O)NC(=O)C2(C)CCN2C(=O)COc2ccc(Cl)cc2)cc1 (stereo not drawn) -5.73%
Cc1ccc(CN2CCN(/N=C/c3cccnc3)CC2)c(C)c1 -15%
Cc1cccc(CN2CCN(C3CN(Cc4ccccc4)S(=O)(=O)C3)CC2)c1 (stereo not drawn) -8.28%
CC1(C(=O)NS(=O)(=O)Cc2cccc(Cl)c2)CCN1C(=O)Cc1ccccc1 (stereo not drawn) -2.25%
CC1(C)OC(=O)C2=C(C[C@@H](C3CC3)O[C@H]2CCc2cccc(Cl)c2)O1 12.7%
CN(C)C(=O)c1cccn(Cc2cccc(C(F)(F)F)c2)c1=O 22.1%
O=[N+]([O-])c1ccc(CN2CC(N3CC=CC3)CS2(=O)=O)cc1 (stereo not drawn) 9.3%
OC[C@H]1O[C@@H](c2nc(-c3nc(-c4ccc(F)cc4)no3)cs2)[C@H](O)[C@@H](O)[C@H]1O 0%
CC(Sc1nnc(-c2cccs2)n1C1CC1)C(=O)NCC1CCCO1 (stereo not drawn) 15.9%
O=C(CSc1nnnn1-c1ccccc1)NCc1ccco1 -1.61%
CC(C)CNC(=O)COC(=O)/C=C/c1ccccc1[N+](=O)[O-] -8.96%
CC1(C(=O)NCc2ccccc2)CSCC(=O)N1CCCn1ccnc1 (stereo not drawn) 11.4%
Cc1ccc(N(C(=O)c2ccc(S(=O)(=O)N(C)C)cc2)C2C=CS(=O)(=O)C2)cc1 (stereo not drawn) -16.5%
CCN(CC)CCNCc1ccc(OCc2ccc(Cl)nc2)c(OC)c1 -23.1%
CCOc1ccccc1OCC(=O)Nc1ccccc1C(=O)NC1CC1 2%
CS(=O)(=O)c1cccc(-c2ccc3nncn3c2)c1 -15.7%
COc1ccc(NC(=O)C(c2ccncc2)n2c(=O)c(-c3cc4ccccc4[nH]3)nc3ccccc32)cc1 (stereo not drawn) 12.2%
COc1cccc(/C=C/C(=O)Nc2ccc3c(c2)OCCO3)c1 -6.81%
Cc1ccc([N+](=O)[O-])cc1S(=O)(=O)N1CCCN(C)CC1 -7.78%
CC(C)(O)C#Cc1ccc(CNC[C@H]2O[C@@H](n3cnc4c(=O)[nH]c(N)nc43)[C@H](O)[C@@H]2O)s1 14.7%
Cc1nc2ccccn2c(=O)c1NC(=O)c1ccc(Br)o1 0%
O=C(NCC1CCCO1)c1ccc(S(=O)(=O)Nc2ccc(F)cc2)cc1 (stereo not drawn) -12.1%
O=C(c1ccc(Cl)cc1)c1ccc(OCC(O)CN2CCCCC2)cc1 (stereo not drawn) -2.74%
N#CCCC(C#N)(c1cccnc1)N1CCOCC1 (stereo not drawn) -3.79%
CCOC(=O)[C@]12CCC=C1N(Cc1ccco1)C(=O)[C@H](CC(=O)NCc1cccc(C(F)(F)F)c1)C2 -18.6%
O=C(c1ccc(CS(=O)Cc2ccccc2Cl)o1)N1CCN(c2ccccc2)CC1 (stereo not drawn) 2.17%
Cc1c(C(=O)NCC2CC2)sc(=O)n1Cc1cccc(F)c1 11.5%
CCC(C)CN1C(=O)CSCC1(C)C(=O)NCc1ccccc1 (stereo not drawn) 6.99%
Cc1ccc(S(=O)(=O)n2nc(OC(=O)C(C)(C)C)cc2N)cc1 -4.07%
Clc1nc(NC2CCCC2)nc(N2CCOCC2)n1 16.5%
O=C(NCC(O)c1nc2ccccc2[nH]1)c1ccc(Br)cc1 (stereo not drawn) -3.7%
CN(C)CCNC(=O)c1ccc(-c2cn3c(-c4ccc(Oc5ccccc5)cc4)cnc3cn2)cc1 -27.6%
Cn1c(CC(=O)NNC(=O)c2ccccc2F)nc2ccccc21 5.88%
CCCCCOc1ccc(/C=C/C(=O)NCCc2nc3ccccc3[nH]2)cc1OC 53.6%
COc1ccc(OC)c(C(c2nnnn2C(C)(C)C)N2CCc3ccccc3C2)c1 (stereo not drawn) -1.6%
COc1cc2[nH]c(=O)n(CCC(=O)NC3CCN(Cc4ccccc4)CC3)c(=O)c2cc1OC -7.24%
O=C(NC(=S)N1CCN(Cc2ccccc2)CC1)c1ccccc1 -1.99%
